A selection: hits, their analogues and other compounds. The true share with any hit is near 1.5%.
Phagocytosis inh – inhibitors of macrophage phagocytosis, primary screen, imaging, J774A.1 cells, IgG beads; hit rate 0.07% among 110,000; inhibition, % at 5 µM; AID 1029, 2008; J774A.1 macrophage IgG-bead phagocytosis;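 active = inhibition above the mean of the plate negative controls plus 5 SD, cut at about 13% in these data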;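 note: phagocytic index as fraction of beads internalized from green versus red external bead signal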
CD11b adhes enh – enhancers of CD11b/CD18 adhesion to fibrinogen, primary screen, K562 cells, luminescence | Integrin beta-2 (Homo sapiens) + Integrin alpha-M (Homo sapiens), P05107+P11215 | ATPlite luminescence | activation, % at 10 µM | hit rate 0.07% among 93,000;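 active = 10 µM primary screen giving 50% or more activity, confirmed by 40% or more on retest at that dose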
CD11b adhes inh – inhibitors of CD11b/CD18 adhesion to fibrinogen, primary screen, K562 cells, luminescence. hit rate 0.54% among 93,000. ATPlite luminescence; Mn2+ added to activate the integrin. Integrin beta-2 (Homo sapiens) + Integrin alpha-M (Homo sapiens), P05107+P11215. inhibition, % at 10 µM. AID 1497, 2009;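 active = primary inhibition of 50% or more at 10 µM, then 40% or more on retest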
MRP1 act – H69AR viability gain despite doxorubicin, primary screen, MRP-1 activator project, H69AR cells, CellTiter-Glo; viability rescue; viability increase, % at 10 µM; hit rate 0.61% among 140,000; AID 799, 2007;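 active = viability gain under doxorubicin at or above a set limit, the compound median plus 3 SD, cut at about 4.7% in these data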;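 note: MRP-1 overexpressing cells given doxorubicin 25 µM after compound pretreatment; 18-22 h compound pretreatment then 72 h with doxorubicin before readout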
FAK blocker – FAK kinase inhibitors, primary screen, biochemical. biochemical FAK kinase activity assay. inhibition, %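 (tested at 7 µM)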. hit rate 0.84% among 97,000. AID 727, 2007; in the data active = inhibition above about 19%
Target sequence (Q05397 whole entry, looked up): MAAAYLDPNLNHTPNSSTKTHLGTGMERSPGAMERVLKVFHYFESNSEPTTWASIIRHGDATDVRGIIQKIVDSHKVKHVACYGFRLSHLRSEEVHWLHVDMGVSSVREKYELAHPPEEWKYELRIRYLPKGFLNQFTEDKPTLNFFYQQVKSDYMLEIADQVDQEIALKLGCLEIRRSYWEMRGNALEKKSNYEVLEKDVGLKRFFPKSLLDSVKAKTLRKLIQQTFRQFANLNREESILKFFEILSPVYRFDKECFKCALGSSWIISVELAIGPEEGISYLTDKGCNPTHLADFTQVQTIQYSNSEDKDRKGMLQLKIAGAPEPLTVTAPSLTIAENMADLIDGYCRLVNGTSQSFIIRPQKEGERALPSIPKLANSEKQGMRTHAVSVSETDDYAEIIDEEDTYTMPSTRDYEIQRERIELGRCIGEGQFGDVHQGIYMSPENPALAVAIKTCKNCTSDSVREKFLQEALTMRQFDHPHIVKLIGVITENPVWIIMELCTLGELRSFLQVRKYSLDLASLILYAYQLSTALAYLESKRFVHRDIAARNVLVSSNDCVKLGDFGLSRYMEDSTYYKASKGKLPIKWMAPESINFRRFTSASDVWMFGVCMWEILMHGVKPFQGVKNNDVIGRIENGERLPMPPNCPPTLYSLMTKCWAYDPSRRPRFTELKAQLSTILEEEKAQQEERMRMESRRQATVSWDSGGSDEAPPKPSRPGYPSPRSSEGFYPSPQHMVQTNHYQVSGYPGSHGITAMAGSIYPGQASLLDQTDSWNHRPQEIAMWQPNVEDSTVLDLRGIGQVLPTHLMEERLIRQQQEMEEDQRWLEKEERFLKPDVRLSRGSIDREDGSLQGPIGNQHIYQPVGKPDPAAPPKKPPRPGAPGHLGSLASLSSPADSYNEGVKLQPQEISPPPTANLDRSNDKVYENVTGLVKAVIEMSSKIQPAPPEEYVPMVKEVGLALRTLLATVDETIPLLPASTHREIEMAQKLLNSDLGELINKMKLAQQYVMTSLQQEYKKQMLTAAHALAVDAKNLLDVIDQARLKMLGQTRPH
MRP reversal – reversal of MRP1-mediated doxorubicin resistance, primary screen, H69AR cells, doxorubicin co-treatment; H69AR cells + 2 uM doxorubicin, CellTiter-Glo, 72 h; differential viability (reversal), % at 10 µM; hit rate 0.04% among 85,000; AID 602, 2007;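 active = viability drop by adding the cancer drug above about 55%, with treated viability meeting a 40% cutoff, limit read from the data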;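 note: larger differential means the compound sensitizes cells more to doxorubicin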
Large screens that a line does not name were inactive; [ ] = dose if it differs, or a comment.

CCC(COC(=O)Nc1cccc(C)c1)NC(=O)OCC(C)C (centres undefined)	none
COc1ccc(S(=O)(=O)Nc2nc3n(n2)C(c2ccc(Cl)cc2)CC(=O)N3)cc1 (centres undefined)	none
N/C(=N\N=C\c1ccc2c(c1)OCO2)c1nonc1N	MRP1 act 5.6 (no result: CD11b adhes enh, CD11b adhes inh, FAK blocker, MRP reversal)
COCc1cc(C)nc(OCC(=O)N/N=C/c2ccc(-c3cc([N+](=O)[O-])ccc3C)o2)c1C#N	MRP1 act 4.7 (no result: MRP reversal)
O=C(Nc1ccccc1N1CCOCC1)c1ccccc1NS(=O)(=O)c1ccc(F)c(F)c1	CD11b adhes inh 75 (no result: MRP reversal)
O=C(NCC(c1cccs1)N1CCOCC1)c1ccccc1NS(=O)(=O)c1ccc(Cl)cc1 (centres undefined)	CD11b adhes inh 79 (no result: FAK blocker, MRP reversal)
CCN1CCN(S(=O)(=O)c2cc(OCC(=O)NC3CCCCC3)c(C)cc2Cl)CC1	CD11b adhes inh 58
[O-][n+]1c2c(c3c4non(O)c4ccc31)CCCC2	CD11b adhes inh 96
CCCCn1c(NC(=O)CC)c(C#N)c2nc3ccccc3nc21	none
O=C(Nc1ccncc1)c1ccc(NS(=O)(=O)c2cccc(F)c2)cc1	none (no result: CD11b adhes enh, CD11b adhes inh, FAK blocker, MRP reversal)
Nc1nc(Nc2ccc(Cl)cc2)nc2ccccc12	CD11b adhes inh 85
COc1cccc(CNCCc2c[nH]c3ccccc23)c1OCc1ccccc1	CD11b adhes inh 60 (no result: FAK blocker, MRP reversal)
COC(=O)c1c(-c2ccccc2)csc1NC(=O)c1c(-c2ccccc2)noc1C	none (no result: FAK blocker, MRP reversal)
Cc1cccc(NC(=O)c2cn(-c3ccccc3)nc2-c2ccccc2)c1	none (no result: CD11b adhes enh, CD11b adhes inh, FAK blocker, MRP reversal)
CC(C)OCCCn1c(=NC(=O)c2ccncc2)c(C#N)cc2c(=O)n3ccccc3nc21	none
O=S(=O)(Nc1ccc(S(=O)(=O)N2CCCCCC2)cc1)c1cccs1	none
Cc1nnc(SCc2cnc(-c3ccc(C(C)C)cc3)s2)n1C	CD11b adhes inh 70
Fc1ccc(N2CCN(c3ncnc4c3nnn4Cc3ccccc3Cl)CC2)cc1	MRP1 act 5.0 (no result: Phagocytosis inh, CD11b adhes enh, CD11b adhes inh)
Cc1[nH]c2ccccc2c1C(=O)C(=O)NCCC1=CCCCC1	MRP1 act 12 (no result: FAK blocker, MRP reversal)
O=C(Nc1ccccc1N1CCOCC1)c1ccccc1NS(=O)(=O)c1ccc(F)cc1	none (no result: Phagocytosis inh)
COc1ccc(C(=O)NC(=S)NC(C)(C)C)cc1Br	none (no result: Phagocytosis inh, CD11b adhes enh, CD11b adhes inh, MRP reversal)
CCCCCCCCNc1ncnc2ccccc12	CD11b adhes inh 101
CCc1nnc(NC2=NCCC2)s1	none
CCOC(=O)c1c(C)[nH]c(O)c1C=Nc1ccc(Cl)cc1	none (no result: Phagocytosis inh, CD11b adhes enh, CD11b adhes inh, MRP reversal)
Cc1ccc(C)c(/C(O)=C2\C(=O)C(=O)N(CCCn3ccnc3)C2c2ccncc2)c1 (centres undefined)	MRP1 act 7.3 (no result: Phagocytosis inh, CD11b adhes enh, CD11b adhes inh)
Cc1ccc(C(C)C)c(OCc2nc(-c3nonc3N)no2)c1	MRP1 act 6.4
COc1cc(NC(=O)NCc2ccncc2)cc(OC)c1OC	none
Cc1ccc(S(=O)(=O)CC(C)N2CCN(C3CCCCC3)CC2)cc1 (centres undefined)	none (no result: Phagocytosis inh, CD11b adhes enh, CD11b adhes inh)
CCOC(=O)/C(=N\Nc1cc(C(F)(F)F)ccc1Cl)N(CC)CC	none (no result: MRP reversal)
CCOC(=O)c1c(-c2ccc(F)cc2)csc1NC(=O)c1c(-c2ccccc2)noc1C	Phagocytosis inh 129[artifact], MRP1 act 7.5 (no result: FAK blocker, MRP reversal)
COC(=O)c1cc(C(=O)OCC(=O)Nc2ccccc2OC(F)F)cc([N+](=O)[O-])c1	none (no result: FAK blocker, MRP reversal)
CCNC(=S)N/N=C/c1ccc(OCc2ccc(C(=O)OC)cc2)cc1	none (no result: CD11b adhes enh, CD11b adhes inh, FAK blocker, MRP reversal)
Cc1noc(/C=C/N(C)C)c1S(=O)(=O)N1CCCC(C(=O)NCc2ccc(Cl)cc2)C1 (centres undefined)	MRP1 act 4.9
N#Cc1c(NC(=O)c2ccccc2Cl)n(Cc2ccccc2)c2nc3ccccc3nc12	CD11b adhes inh 100 (no result: FAK blocker, MRP reversal)
COc1ccc(C2CC(c3ccc(Cl)cc3)n3nc(N)nc3N2)cc1 (centres undefined)	MRP1 act 30
C1=C(CCNc2ncnc3c2[nH]c2ccccc23)CCCC1	CD11b adhes inh 100 (no result: FAK blocker, MRP reversal)
O=C(NCc1cccnc1)Nc1cccc(NC(=O)NCc2cccnc2)c1	Phagocytosis inh 90 (no result: FAK blocker)
Nc1ccc(-c2nc3ccccc3[nH]2)cc1	none
Clc1ccccc1Cn1nnc2c(Nc3ccccc3)ncnc21	MRP1 act 4.7 (no result: FAK blocker, MRP reversal)
Cc1cc(/C=C2\NC(=O)N(Cc3ccc(Cl)cc3)C2=O)c(C)n1C	MRP1 act 6.2 (no result: CD11b adhes enh, CD11b adhes inh, FAK blocker, MRP reversal)
CCOc1ccc(-c2nnc3sc(COc4ccc(C)cc4)nn23)cc1	none
O=C(NCC(c1cccs1)N1CCOCC1)c1ccccc1NS(=O)(=O)c1ccc(Cl)c([N+](=O)[O-])c1 (centres undefined)	CD11b adhes inh 101 (no result: FAK blocker, MRP reversal)
Cc1ccc(/C(O)=C2/C(=O)C(=O)N(CCCn3ccnc3)C2c2ccccn2)cc1 (centres undefined)	none (no result: Phagocytosis inh, CD11b adhes enh, CD11b adhes inh)
Cc1cc(=O)[nH]c(SCC(=O)Nc2ccc(Br)cc2)c1C#N	CD11b adhes inh 93 (no result: Phagocytosis inh)
COc1ccc2[nH]c3c(NCCN(C(C)C)C(C)C)ncnc3c2c1	none
Cc1cc(C)n(-c2ccc(C(=O)Nc3cc(S(=O)(=O)N(C)C)ccc3Cl)cc2)n1	none (no result: FAK blocker, MRP reversal)
CC(C)CCNCC1OCc2ccccc2CO1	none (no result: Phagocytosis inh, FAK blocker, MRP reversal)
C#CC(=O)N(c1cccc(OC)c1)C(C(=O)NC1CCCC1)c1cccs1 (centres undefined)	Phagocytosis inh 47 (no result: MRP reversal)
CSc1nnc(COc2ccc(C)cc2)n1N	FAK blocker 37 (no result: Phagocytosis inh, CD11b adhes enh, CD11b adhes inh)
O=C1CCCC(O)=C1N=Nc1ccc2c(c1)OCO2	MRP1 act 7.7 (no result: FAK blocker, MRP reversal)
COc1cccc(/C=N/NC(=O)C(C)n2nc(C)c([N+](=O)[O-])c2C)c1O (centres undefined)	MRP1 act 9.0 (no result: CD11b adhes enh, CD11b adhes inh, FAK blocker, MRP reversal)
Cc1cccc(CN2C(=O)N/C(=C/c3cc(C)n(-c4cc(C)ccn4)c3C)C2=O)c1	none (no result: Phagocytosis inh, MRP reversal)
O=S(=O)(Nc1ccc(S(=O)(=O)N2CCCCC2)cc1)c1ccc(Br)s1	CD11b adhes inh 91
COc1ccc(CNC(=O)CCCn2c(SCC#N)nc3cc4c(cc3c2=O)OCO4)cc1	none (no result: Phagocytosis inh, CD11b adhes enh, CD11b adhes inh, MRP reversal)
Clc1ccccc1Cn1nnc2c(NCC3CC3)ncnc21	none
COc1ccc(S(=O)(=O)N(C)CC(=O)NCc2cccnc2)cc1C	none
CC1=NN(C(=O)c2ccc(Cn3nc(C)c(Br)c3C)cc2)C(O)(C(F)(F)F)C1 (centres undefined)	MRP1 act 5.2 (no result: CD11b adhes enh, CD11b adhes inh, FAK blocker, MRP reversal)
Cc1ccc(C)c(S(=O)(=O)Nc2ccccc2C(=O)Nc2ccccc2N2CCOCC2)c1	CD11b adhes inh 50 (no result: MRP reversal)
O=C(CN1C(=O)C2C3c4ccccc4C(c4ccccc43)C2C1=O)Nc1cccc(C(=O)O)c1 (centres undefined)	none (no result: CD11b adhes enh, CD11b adhes inh, FAK blocker, MRP reversal)
Cc1ccc2nc(/C(C#N)=C\c3ccc([N+](=O)[O-])o3)[nH]c2c1	Phagocytosis inh 33[fluoresces] (no result: MRP reversal)
CC1=CC(C)(C)N(S(=O)(=O)c2ccc(C)cc2)c2ccc(C)cc21	CD11b adhes inh 76 (no result: Phagocytosis inh)
CCCn1c(=N)n(CCOCCOCCn2c(=N)n(CCC)c3ccccc32)c2ccccc21	none (no result: Phagocytosis inh, CD11b adhes enh, CD11b adhes inh, MRP1 act)
CC(C)Cc1csc(NC(=O)c2ccc(Cl)cc2)c1C(=O)O	CD11b adhes inh 100 (no result: FAK blocker, MRP reversal)
